Targets with a hit are over-represented here; the source holds about 8,800 in all. About 0.5% of all pairs of compound and target were hits. Values without a mark were called inactive.
The targets below were run with C1=CC=C(C=C1)[C@H](COC2=CC3=C(C=C2)NC(=O)N3)NC(=O)C4=CC=CN(C4=O)CC5=CC(=C(C=C5)F)F (assay: log2 fold change, soluble protein after heating vs DMSO (PISA); higher = thermal stabilisation; K562 lysate, 10 uM; active = over 0.2 and 3.5 SD of the protein, either way, in both replicates (recomputed)).
Method in brief: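 Following dounce homogenisation of K562 pellets in PBS pH 7.4 with 1 mM MgCl2, crude extract at 1 mg/mL protein was incubated for 30 min with 10 μM compound. Aliquots were then heated for 3 min over 48°C-58°C and pooled, NP-40 was added to 0.5% at 4°C, and soluble protein was recovered as the supernatant at 21,000xg for 90 min. Channel-sum-equalised TMTpro 16plex LC-MS/MS quantified this protein. Each value, from duplicates, is a log-two fold change in thermal stability relative to solvent controls.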

Sequence of UniProt Q14157 (Q14157 whole entry, looked up): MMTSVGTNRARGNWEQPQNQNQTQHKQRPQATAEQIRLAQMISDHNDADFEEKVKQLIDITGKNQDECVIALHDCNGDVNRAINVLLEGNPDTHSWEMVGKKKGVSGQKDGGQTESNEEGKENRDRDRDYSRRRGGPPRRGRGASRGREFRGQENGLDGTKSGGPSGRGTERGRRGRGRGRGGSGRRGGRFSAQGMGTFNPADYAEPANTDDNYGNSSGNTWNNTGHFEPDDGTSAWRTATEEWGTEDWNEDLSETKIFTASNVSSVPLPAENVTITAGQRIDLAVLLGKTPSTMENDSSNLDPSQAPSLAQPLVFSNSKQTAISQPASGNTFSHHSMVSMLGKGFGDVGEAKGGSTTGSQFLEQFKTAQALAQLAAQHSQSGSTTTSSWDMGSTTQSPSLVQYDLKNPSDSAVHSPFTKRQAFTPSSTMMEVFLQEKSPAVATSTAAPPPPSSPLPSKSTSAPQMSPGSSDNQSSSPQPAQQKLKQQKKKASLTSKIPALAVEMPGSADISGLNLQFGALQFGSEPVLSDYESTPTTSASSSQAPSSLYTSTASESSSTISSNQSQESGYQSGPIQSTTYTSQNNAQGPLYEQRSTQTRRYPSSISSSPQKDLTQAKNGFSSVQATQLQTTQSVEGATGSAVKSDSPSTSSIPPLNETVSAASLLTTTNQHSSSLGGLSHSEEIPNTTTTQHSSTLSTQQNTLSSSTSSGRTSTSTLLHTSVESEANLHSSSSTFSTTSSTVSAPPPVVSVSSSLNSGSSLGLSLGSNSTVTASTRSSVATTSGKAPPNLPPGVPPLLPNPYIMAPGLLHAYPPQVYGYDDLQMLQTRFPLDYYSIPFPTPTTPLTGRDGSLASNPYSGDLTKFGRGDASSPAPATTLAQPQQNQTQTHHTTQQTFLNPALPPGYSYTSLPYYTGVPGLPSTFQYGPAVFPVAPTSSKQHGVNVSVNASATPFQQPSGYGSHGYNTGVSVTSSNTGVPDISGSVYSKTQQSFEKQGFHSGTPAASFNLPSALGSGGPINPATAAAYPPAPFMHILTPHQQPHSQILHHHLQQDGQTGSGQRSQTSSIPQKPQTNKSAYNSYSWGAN
Sequence of UniProt Q9P0S9 (Q9P0S9 whole entry, looked up): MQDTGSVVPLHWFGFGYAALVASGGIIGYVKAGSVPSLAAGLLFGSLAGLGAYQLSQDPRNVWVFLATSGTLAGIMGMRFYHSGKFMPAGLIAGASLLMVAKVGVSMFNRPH
Sequence of UniProt Q14166 (Q14166 whole entry, looked up): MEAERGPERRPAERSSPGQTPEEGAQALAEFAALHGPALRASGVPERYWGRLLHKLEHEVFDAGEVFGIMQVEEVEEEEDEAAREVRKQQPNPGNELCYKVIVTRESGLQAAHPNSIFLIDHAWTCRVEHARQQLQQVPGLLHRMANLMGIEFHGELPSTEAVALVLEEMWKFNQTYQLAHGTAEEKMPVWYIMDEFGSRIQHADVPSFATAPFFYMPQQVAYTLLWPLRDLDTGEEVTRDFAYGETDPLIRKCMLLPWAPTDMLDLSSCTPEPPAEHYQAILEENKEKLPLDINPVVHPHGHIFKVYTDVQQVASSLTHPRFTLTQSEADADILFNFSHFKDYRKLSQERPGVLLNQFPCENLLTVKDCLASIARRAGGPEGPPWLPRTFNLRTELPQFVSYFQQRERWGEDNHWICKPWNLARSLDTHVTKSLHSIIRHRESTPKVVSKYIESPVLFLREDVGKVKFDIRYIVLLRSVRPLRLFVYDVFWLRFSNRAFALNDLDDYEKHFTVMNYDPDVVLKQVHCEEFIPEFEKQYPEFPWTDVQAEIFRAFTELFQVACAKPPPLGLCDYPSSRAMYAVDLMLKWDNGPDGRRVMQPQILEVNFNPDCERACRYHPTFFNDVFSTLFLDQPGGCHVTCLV
Sequence of UniProt Q5JUR7 (Q5JUR7 whole entry, looked up): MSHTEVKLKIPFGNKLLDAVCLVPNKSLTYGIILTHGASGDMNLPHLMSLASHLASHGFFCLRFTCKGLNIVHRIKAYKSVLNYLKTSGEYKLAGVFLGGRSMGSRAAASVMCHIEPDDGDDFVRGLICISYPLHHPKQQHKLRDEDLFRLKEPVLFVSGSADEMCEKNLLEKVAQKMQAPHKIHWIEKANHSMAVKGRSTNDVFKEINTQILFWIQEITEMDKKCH
Sequence of UniProt Q5U3C3 (Q5U3C3 whole entry, looked up): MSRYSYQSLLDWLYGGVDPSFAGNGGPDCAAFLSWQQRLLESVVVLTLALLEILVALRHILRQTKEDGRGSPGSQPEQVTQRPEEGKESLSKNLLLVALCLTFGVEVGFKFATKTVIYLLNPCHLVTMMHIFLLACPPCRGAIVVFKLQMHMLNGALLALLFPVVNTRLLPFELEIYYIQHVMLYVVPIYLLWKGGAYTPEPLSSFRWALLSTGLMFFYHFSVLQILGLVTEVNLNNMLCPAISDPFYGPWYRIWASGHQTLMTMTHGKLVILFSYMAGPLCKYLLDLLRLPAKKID
Sequence of UniProt Q12800 (Q12800 whole entry, looked up): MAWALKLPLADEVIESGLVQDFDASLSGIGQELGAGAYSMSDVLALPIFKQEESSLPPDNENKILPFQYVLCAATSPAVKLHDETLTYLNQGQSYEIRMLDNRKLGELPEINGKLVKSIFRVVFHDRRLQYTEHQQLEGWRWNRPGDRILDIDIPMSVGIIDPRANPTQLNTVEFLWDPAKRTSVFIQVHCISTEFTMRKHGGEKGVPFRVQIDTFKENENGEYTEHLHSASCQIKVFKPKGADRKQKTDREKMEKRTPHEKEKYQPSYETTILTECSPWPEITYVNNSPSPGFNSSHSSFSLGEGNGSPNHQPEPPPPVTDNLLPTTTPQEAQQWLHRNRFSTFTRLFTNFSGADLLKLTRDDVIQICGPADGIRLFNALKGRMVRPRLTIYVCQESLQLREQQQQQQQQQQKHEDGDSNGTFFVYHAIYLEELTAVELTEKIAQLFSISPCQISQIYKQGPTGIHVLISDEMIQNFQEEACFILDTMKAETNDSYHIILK
Sequence of UniProt Q9Y5L0 (Q9Y5L0 whole entry, looked up): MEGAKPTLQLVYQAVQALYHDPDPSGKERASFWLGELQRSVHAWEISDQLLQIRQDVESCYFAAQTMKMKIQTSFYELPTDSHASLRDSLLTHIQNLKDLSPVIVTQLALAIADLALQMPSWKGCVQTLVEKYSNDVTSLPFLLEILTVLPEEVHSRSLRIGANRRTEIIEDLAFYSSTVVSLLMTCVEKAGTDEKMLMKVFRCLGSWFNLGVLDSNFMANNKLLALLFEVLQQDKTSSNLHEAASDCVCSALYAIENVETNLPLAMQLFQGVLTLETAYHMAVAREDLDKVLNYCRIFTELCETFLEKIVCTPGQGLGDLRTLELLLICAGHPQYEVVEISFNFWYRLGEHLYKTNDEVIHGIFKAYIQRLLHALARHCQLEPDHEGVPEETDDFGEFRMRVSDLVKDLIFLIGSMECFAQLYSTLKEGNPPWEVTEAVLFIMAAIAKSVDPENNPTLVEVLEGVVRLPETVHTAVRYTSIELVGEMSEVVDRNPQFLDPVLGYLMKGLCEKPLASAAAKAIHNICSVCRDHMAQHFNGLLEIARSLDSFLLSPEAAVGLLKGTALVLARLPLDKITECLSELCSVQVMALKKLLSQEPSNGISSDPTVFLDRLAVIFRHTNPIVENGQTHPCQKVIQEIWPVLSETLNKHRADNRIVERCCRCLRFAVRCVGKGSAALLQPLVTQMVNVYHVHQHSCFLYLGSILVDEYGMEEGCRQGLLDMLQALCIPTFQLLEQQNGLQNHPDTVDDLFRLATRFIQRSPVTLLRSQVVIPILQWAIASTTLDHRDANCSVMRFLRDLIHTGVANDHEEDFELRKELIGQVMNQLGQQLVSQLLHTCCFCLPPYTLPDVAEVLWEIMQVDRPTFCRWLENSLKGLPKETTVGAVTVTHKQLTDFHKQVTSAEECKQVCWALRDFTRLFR
Sequence of UniProt Q9UBB9 (Q9UBB9 whole entry, looked up): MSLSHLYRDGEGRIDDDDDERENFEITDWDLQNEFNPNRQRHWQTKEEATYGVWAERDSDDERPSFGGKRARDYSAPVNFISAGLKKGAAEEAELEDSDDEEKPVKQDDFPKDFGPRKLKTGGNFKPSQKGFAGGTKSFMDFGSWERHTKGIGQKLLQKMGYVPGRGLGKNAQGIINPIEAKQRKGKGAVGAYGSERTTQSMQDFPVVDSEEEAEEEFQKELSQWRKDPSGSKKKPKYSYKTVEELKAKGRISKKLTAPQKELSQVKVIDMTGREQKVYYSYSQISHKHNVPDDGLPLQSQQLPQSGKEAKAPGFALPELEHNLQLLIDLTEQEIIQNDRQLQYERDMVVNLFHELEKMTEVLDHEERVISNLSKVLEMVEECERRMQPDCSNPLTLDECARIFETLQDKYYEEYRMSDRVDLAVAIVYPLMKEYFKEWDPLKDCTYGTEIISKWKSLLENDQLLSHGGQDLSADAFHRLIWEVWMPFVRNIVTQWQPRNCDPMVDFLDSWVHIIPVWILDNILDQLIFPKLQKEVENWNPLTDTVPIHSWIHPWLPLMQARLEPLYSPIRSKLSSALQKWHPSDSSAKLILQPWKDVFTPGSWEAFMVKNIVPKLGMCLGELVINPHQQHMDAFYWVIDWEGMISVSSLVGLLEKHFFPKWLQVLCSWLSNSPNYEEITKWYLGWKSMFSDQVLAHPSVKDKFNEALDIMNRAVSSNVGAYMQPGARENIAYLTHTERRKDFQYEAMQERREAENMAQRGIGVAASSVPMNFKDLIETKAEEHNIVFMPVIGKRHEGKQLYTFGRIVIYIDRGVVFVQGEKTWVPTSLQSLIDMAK
Sequence of UniProt P06753 (P06753 whole entry, looked up): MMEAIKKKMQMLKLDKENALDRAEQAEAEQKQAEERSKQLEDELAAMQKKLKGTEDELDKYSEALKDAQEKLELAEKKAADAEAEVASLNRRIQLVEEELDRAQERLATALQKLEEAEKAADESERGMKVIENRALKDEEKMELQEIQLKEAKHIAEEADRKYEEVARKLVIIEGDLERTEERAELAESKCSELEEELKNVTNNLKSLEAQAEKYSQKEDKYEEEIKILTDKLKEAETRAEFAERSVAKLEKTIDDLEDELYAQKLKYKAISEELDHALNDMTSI

Target	log2 fold change
TRNAU1AP (UniProt Q9NX07)	-0.068
TERF2IP (UniProt Q9NYB0)	0.023
TFIP11 (UniProt Q9UBB9)	-0.033
TBC1D8B (UniProt Q0IIM8)	-0.086
UBE2H (UniProt P62256)	0.024
TMPO isoform 2 (UniProt P42167)	0.11
TELO2 (UniProt Q9Y4R8)	-0.073
UBAP2L isoform 1 (UniProt Q14157)	-0.101
TMEM263 (UniProt Q8WUH6)	-0.286
TTLL12 (UniProt Q14166)	-0.004
TTC37 (UniProt Q6PGP7)	-0.08
TUBB2A (UniProt Q13885)	0.017
TTF2 (UniProt Q9UNY4)	-0.092
UBAP2L isoform 5 (UniProt Q14157)	-0.047
TUBA4A (UniProt P68366)	-0.068
TEX30 (UniProt Q5JUR7)	-0.074
TECR (UniProt Q9NZ01)	-0.131
TUBGCP3 (UniProt Q96CW5)	-0.007
TMPO (UniProt P42166)	-0.013
TIMELESS (UniProt Q9UNS1)	-0.013

Target	log2 fold change
TPM3 (UniProt P06753)	-0.018
TMEM164 (UniProt Q5U3C3)	-0.13
TMEM14C (UniProt Q9P0S9)	-0.131
TXNIP (UniProt Q9H3M7)	0.056
TUBE1 (UniProt Q9UJT0)	-0.019
TDRKH (UniProt Q9Y2W6)	-0.02
TPM1 isoform 4 (UniProt P09493)	-0.008
UBXN6 (UniProt Q9BZV1)	-0.03
TRAPPC10 (UniProt P48553)	-0.014
TMEM199 (UniProt Q8N511)	0.005
TUBA1B (UniProt P68363)	-0.006
UBP1 (UniProt Q9NZI7)	0.082
TOR3A (UniProt Q9H497)	-0.009
TBC1D23 (UniProt Q9NUY8)	0.007
TRIM33 (UniProt H0Y612)	-0.042
TFCP2 (UniProt Q12800)	0.044
TNPO3 (UniProt Q9Y5L0)	-0.024
TUBGCP2 isoform 4 (UniProt Q9BSJ2)	0.009
TTC5 (UniProt Q8N0Z6)	-0.022

— the supplement of paper PMC10849652
